# From PubChem BioAssay (EPA / NIEHS)
# Records with an inconclusive call do not appear. Active and inactive are the calls of the source. How the source made its calls, unless noted: active means hit-call score of the fitted dose curve at least 0.9, where 1 is the maximum; inactive means score below 0.9.
# Assays:
# [1] = target: Hypoxia-inducible factor 1-alpha (Homo sapiens) (UniProt Q16665); experiment: ATG_HIF1a_CIS: Attagene CIS-FACTORIAL HepG2 Assay for human Hypoxia Inducible Factor 1 (HIF1A) (AID 2282951); conditions: HepG2 Attagene cis-factorial HIF1a reporter transcription; actives raise or lower the signal
# Hypoxia-inducible factor 1-alpha (Homo sapiens), sequence (Q16665 whole entry, looked up): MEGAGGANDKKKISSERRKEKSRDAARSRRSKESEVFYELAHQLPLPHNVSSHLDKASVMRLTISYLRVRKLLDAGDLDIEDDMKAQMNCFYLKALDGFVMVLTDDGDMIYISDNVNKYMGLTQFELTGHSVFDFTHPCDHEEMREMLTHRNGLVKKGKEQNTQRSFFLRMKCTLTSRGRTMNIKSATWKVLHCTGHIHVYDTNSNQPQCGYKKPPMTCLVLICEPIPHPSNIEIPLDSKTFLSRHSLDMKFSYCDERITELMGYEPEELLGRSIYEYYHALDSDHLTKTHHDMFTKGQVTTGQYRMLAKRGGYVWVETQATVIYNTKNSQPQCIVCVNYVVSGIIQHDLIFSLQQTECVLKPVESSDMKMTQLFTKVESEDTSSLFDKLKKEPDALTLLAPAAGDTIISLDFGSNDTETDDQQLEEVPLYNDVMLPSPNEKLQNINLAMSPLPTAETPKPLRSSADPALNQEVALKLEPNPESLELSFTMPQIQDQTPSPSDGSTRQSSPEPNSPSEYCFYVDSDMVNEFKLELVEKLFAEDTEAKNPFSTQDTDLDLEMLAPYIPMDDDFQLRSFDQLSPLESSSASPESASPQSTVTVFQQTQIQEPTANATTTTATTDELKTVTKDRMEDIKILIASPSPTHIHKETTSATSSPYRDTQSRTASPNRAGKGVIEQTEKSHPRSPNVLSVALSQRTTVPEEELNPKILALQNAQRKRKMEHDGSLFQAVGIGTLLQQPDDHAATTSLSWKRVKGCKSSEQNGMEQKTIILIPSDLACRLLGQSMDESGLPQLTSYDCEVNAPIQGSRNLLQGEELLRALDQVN
# Procedure, shortened: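 Dosed 24 h, transfected HepG2 cells yielded total RNA whose reporter transcripts were RT-PCR-amplified and sized by capillary electrophoresis using fluorescent labelling; DMSO defined baseline, with gain and loss of signal both fitted.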
# [2] = target: Hepatocyte nuclear factor 6 (Homo sapiens) (UniProt Q9UBC0); experiment: ATG_HNF6_CIS: Attagene CIS-FACTORIAL HepG2 Assay for human Hepatocyte Nuclear Factor 6 (HNF6) (AID 2282952); conditions: HepG2 Attagene cis-factorial HNF6 reporter transcription; actives raise or lower the signal
# Hepatocyte nuclear factor 6 (Homo sapiens), sequence (Q9UBC0 whole entry, looked up, the tested form may be a part): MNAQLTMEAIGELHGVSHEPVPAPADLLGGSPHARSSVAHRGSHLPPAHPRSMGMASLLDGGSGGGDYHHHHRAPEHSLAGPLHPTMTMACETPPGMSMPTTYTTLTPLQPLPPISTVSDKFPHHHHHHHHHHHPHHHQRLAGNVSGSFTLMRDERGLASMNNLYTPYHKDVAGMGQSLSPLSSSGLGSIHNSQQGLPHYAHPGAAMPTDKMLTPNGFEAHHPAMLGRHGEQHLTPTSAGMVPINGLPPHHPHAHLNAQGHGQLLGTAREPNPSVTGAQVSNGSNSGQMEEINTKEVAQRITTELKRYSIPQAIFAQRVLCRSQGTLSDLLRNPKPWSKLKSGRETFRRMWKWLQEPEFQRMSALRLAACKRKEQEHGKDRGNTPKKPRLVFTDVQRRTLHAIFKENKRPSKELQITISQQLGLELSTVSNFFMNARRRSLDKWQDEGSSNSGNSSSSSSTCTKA
# Procedure, shortened: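 Twenty-four-hour chemical treatment of reporter-transfected HepG2 cells precedes RNA isolation, DNase-treated reverse transcription and PCR of reporter sequences. Labelled fragments are sized by capillary electrophoresis and fitted bidirectionally versus DMSO.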
# [3] = target: Heat shock factor protein 1 (Homo sapiens) (UniProt Q00613); experiment: ATG_HSE_CIS: Attagene CIS-FACTORIAL HepG2 Assay for human Heat Shock Transcription Factor 1 (HSE) (AID 2282953); conditions: HepG2 HSE cis-reporter, Attagene RNA transcription; actives raise or lower the signal
# Heat shock factor protein 1 (Homo sapiens), sequence (Q00613 whole entry, looked up): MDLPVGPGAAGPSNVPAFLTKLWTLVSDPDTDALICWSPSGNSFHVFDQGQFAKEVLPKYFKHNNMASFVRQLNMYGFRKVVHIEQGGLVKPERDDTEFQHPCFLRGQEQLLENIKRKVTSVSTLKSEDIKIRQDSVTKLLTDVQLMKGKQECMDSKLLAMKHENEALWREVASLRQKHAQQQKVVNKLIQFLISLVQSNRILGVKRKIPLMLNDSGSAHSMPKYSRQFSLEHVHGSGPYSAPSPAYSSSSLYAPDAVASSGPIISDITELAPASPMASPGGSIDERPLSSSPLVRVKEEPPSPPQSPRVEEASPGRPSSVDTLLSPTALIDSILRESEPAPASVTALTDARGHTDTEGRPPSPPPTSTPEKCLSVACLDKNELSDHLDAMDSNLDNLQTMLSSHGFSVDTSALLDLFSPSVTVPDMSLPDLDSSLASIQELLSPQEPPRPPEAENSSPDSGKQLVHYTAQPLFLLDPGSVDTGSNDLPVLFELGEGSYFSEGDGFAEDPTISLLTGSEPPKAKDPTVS
# Procedure, shortened: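 Using HepG2 with transfected cis-driven reporter constructs, compound effects on endogenous factor activity are scored as reporter mRNA change at 24 h. Detection: RT-PCR, HpaI digestion, capillary electrophoresis; bidirectional fitting to DMSO.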
# [4] = ATG_MRE_CIS: Attagene CIS-FACTORIAL HepG2 Assay for human Metal Responsive Element (MRE) (AID 2282954); conditions: HepG2 MRE cis-reporter transcription, Attagene multiplex; actives raise or lower the signal
# Procedure, shortened: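 RT-PCR/capillary electrophoresis readout of reporter mRNA, 24 h post-dosing, in HepG2 cells transfected with multiplexed cis-regulated reporter constructs. Gain or loss of signal fitted bidirectionally against DMSO baseline.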
# [5] = ATG_PBREM_CIS: Attagene CIS-FACTORIAL HepG2 Assay for human Phenobarbital-responsive Enhancer Module (PBREM) (AID 2282955); conditions: HepG2 PBREM cis-reporter, Attagene multiplexed transcription; actives raise or lower the signal
# Procedure, shortened: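 Transfected liver-derived HepG2 cells exposed 24 h; PBREM reporter transcript quantified via RT-PCR and capillary electrophoresis, with activity in either direction referenced to DMSO.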
# [6] = target: Paired box protein Pax-6 (Homo sapiens) (UniProt P26367); experiment: ATG_Pax6_CIS: Attagene CIS-FACTORIAL HepG2 Assay for human Paired Box 6 (PAX6) (AID 2282956); conditions: HepG2 CIS-FACTORIAL PAX6 reporter transcription, RNA readout; actives raise or lower the signal
# Paired box protein Pax-6 (Homo sapiens), sequence (P26367 whole entry, looked up): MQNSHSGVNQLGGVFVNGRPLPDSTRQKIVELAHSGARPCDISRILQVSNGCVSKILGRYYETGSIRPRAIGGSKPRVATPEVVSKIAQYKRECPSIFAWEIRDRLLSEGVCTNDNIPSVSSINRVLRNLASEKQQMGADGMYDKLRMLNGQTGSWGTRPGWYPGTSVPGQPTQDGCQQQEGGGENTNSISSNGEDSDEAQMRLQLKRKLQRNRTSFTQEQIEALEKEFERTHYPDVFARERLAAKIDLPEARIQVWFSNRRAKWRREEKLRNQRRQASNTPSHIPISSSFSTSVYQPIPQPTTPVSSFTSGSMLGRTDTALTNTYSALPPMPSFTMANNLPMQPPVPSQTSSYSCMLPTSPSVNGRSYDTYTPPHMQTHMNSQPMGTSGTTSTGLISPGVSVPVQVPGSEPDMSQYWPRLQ
# Procedure, shortened: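 Read-out is reporter transcript level, measured by RT-PCR with fluorescent primer extension and capillary electrophoresis after 24 h dosing of transfected HepG2 cells. Activity in either direction fitted relative to DMSO control.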
# [7] = ATG_PXRE_CIS: Attagene CIS-FACTORIAL HepG2 Assay for human Pregnane X Receptor Element (PXRE) (AID 2282957); conditions: HepG2 Attagene CIS-FACTORIAL PXRE reporter, mRNA; actives raise or lower the signal
# Procedure, shortened: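 Bidirectional activity, baselined to DMSO, derived from reporter mRNA fluorescence (RT-PCR plus capillary electrophoresis) in HepG2 cells bearing cis-promoter reporter units, 24 h exposure.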
# [8] = ATG_RORE_CIS: Attagene CIS-FACTORIAL HepG2 Assay for human RAR-related Orphan Receptor Element (RORE) (AID 2282959); conditions: HepG2 Attagene cis-factorial RORE reporter, mRNA; actives raise or lower the signal
# Procedure, shortened: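 Transiently transfected HepG2 reporter cells were treated 24 h. Reporter transcripts were detected by RT-PCR and capillary electrophoresis, with bidirectional fitting against DMSO.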
# [9] = ATG_Sox_CIS: Attagene CIS-FACTORIAL HepG2 Assay for human SRY-box transcription factor (SOX) (AID 2282960); conditions: HepG2 Attagene cis-factorial SOX reporter, mRNA; actives raise or lower the signal
# Procedure, shortened: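 Gain- or loss-of-signal endpoint, fitted bidirectionally with DMSO as negative control. Based on reporter mRNA from transfected HepG2 cells harvested 24 h post-treatment and quantified via RT-PCR and capillary electrophoresis.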
# [10] = target: Transcription factor Sp1 (Homo sapiens) (UniProt P08047); experiment: ATG_Sp1_CIS: Attagene CIS-FACTORIAL HepG2 Assay for human Specificity Protein 1 (Sp1) (AID 2282961); conditions: HepG2 Sp1 cis-reporter transcription, actives raise or lower the signal
# Transcription factor Sp1 (Homo sapiens), sequence (P08047 whole entry, looked up, the tested form may be a part): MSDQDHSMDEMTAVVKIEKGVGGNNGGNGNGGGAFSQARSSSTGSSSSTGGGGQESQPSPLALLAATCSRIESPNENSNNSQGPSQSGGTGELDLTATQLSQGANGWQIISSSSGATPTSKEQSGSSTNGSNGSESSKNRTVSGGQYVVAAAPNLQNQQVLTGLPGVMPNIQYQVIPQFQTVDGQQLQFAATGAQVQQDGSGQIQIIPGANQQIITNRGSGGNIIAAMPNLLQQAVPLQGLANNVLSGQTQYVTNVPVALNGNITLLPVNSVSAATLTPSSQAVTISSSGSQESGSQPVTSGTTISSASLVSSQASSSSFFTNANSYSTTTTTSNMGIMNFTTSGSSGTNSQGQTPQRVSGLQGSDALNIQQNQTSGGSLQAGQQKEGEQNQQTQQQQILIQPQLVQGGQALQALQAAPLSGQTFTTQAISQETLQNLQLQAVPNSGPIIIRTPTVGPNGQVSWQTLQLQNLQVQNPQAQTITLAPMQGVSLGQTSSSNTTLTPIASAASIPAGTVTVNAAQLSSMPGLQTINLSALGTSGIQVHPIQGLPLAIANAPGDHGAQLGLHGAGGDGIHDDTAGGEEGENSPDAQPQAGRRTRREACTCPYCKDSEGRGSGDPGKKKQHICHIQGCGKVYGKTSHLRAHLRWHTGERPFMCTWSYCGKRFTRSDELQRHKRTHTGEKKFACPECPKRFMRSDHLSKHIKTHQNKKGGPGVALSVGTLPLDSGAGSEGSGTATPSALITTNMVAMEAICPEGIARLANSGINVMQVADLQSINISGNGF
# Procedure, shortened: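 Endpoint reflects endogenous Sp1 transcriptional activity, not an exogenous fusion protein: HepG2 cells with transfected cis-regulated reporters, 24 h dosing, RT-PCR/capillary electrophoresis mRNA read-out, DMSO-normalised bidirectional fit.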
# [11] = ATG_SREBP_CIS: Attagene CIS-FACTORIAL HepG2 Assay for human Sterol Regulatory Element Binding (SREBP) (AID 2282962); conditions: HepG2 Attagene cis-factorial SREBP reporter, mRNA; actives raise or lower the signal
# Procedure, shortened: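 Endogenous SREBP activity read as cis-element-driven reporter transcript in transiently transfected HepG2, 24 h post-dosing; quantified via RT-PCR plus capillary electrophoresis of fluorescent fragments. Gain or loss of signal fitted relative to DMSO baseline.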
# [12] = target: Signal transducer and activator of transcription 3 (Homo sapiens) (UniProt P40763); experiment: ATG_STAT3_CIS: Attagene CIS-FACTORIAL HepG2 Assay for human Signal Transducer and Activator of Transcription 3 (STAT3) (AID 2282963); conditions: HepG2, Attagene cis-factorial STAT3 reporter transcription; actives raise or lower the signal
# Signal transducer and activator of transcription 3 (Homo sapiens), sequence (P40763 whole entry, looked up, the tested form may be a part): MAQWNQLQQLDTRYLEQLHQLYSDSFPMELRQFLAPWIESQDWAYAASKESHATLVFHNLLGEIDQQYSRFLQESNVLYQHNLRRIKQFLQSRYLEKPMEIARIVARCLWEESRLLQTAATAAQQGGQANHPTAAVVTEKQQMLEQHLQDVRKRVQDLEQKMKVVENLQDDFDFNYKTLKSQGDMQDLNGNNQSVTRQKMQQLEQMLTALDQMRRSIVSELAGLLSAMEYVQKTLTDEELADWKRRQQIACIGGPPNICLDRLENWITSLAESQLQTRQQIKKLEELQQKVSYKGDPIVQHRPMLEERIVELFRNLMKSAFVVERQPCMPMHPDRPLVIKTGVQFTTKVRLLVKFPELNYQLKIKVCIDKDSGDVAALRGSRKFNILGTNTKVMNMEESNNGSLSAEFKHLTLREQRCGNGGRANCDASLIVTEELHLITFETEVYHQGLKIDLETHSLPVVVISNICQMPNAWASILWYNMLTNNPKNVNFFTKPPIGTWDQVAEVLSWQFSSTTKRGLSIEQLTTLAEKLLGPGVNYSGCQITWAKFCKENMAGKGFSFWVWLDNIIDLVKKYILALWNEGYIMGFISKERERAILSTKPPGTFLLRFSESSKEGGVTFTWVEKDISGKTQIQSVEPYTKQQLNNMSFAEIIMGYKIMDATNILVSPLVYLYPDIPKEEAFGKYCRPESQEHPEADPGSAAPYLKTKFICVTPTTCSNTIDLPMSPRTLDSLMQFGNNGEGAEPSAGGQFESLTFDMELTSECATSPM
# Procedure, shortened: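 Readout: fluorescent reporter mRNA fragments resolved by capillary electrophoresis. Setup: HepG2 transfected with MRTUs reporting endogenous transcription-factor activity, dosed 24 h. Gain or loss of signal fitted bidirectionally against DMSO control.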
# [13] = ATG_TA_CIS: Attagene CIS-FACTORIAL HepG2 Assay for human TA Basal Promoter (AID 2282964); conditions: HepG2 Attagene CIS-factorial TA basal promoter reporter; actives raise or lower the signal
# Procedure, shortened: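 Transient MRTU transfection of HepG2 preceded 24 h compound exposure. Reporter mRNA levels were then read by RT-PCR with capillary electrophoresis, and this background-control endpoint was fitted bidirectionally to DMSO.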
# [14] = ATG_TCF_b_cat_CIS: Attagene CIS-FACTORIAL HepG2 Assay for human T-Cell-Factor with beta-catenin (TCF/b-cat) (AID 2282965); conditions: HepG2 TCF/beta-catenin cis-reporter transcription, actives raise or lower the signal
# Procedure, shortened: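 HepG2, transient MRTU transfection, cis-element-driven reporters (endogenous TFs). 24 h compound exposure. Readout: reporter mRNA by RT-PCR + 6-FAM primer extension, HpaI digest, capillary electrophoresis. Gain/loss fit vs DMSO baseline.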
# [15] = ATG_TAL_CIS: Attagene CIS-FACTORIAL HepG2 Assay for human TAL Basal Promoter (AID 2282966); conditions: HepG2 Attagene cis-factorial TAL promoter reporter; actives raise or lower the signal;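 further: background control endpoint measuring basal TAL promoter reporter mRNA not a specific factor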
# Procedure, shortened: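 Human hepatoma HepG2 cells, transfected with promoter-regulated reporter units, were treated 24 h. Reporter transcript levels, measured through RT-PCR and capillary electrophoresis, were fitted for gain or loss relative to DMSO.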
# [16] = ATG_TGFb_CIS: Attagene CIS-FACTORIAL HepG2 Assay for human Transforming Growth Factor (TGF) (AID 2282967); conditions: HepG2 Attagene CIS TGFb reporter, mRNA transcription; actives raise or lower the signal
# Procedure, shortened: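 After a 24-hour incubation with compound, transfected HepG2 cells were lysed for RNA; reporter cDNA was amplified, fluorescently end-labeled and separated by CE. DMSO served as baseline for bidirectional fits.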
# [17] = ATG_VDRE_CIS: Attagene CIS-FACTORIAL HepG2 Assay for human Vitamin D Receptor Element (VDRE) (AID 2282968); conditions: HepG2 VDRE cis-reporter transcription, actives raise or lower the signal
# Procedure, shortened: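 Transient MRTU transfection of HepG2, 24 h compound exposure. Readout: reporter transcripts via RT-PCR and capillary electrophoresis, fluorescence. Bidirectional fit vs DMSO.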
# [18] = target: Nuclear receptor subfamily 1 group I member 3 (Homo sapiens) (UniProt Q14994); experiment: ATG_CAR_TRANS: Attagene TRANS-FACTORIAL HepG2 Assay for human Constitutive Androstane Receptor (CAR) (AID 2282969; active means hit-call score of the fitted dose curve at least 0.9, where 1 is the maximum;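 further: activators raise reporter mRNA above DMSO so AC50 marks induction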); conditions: HepG2 Attagene TRANS-FACTORIAL CAR reporter
# Nuclear receptor subfamily 1 group I member 3 (Homo sapiens), sequence (Q14994 whole entry, looked up, the tested form may be a part): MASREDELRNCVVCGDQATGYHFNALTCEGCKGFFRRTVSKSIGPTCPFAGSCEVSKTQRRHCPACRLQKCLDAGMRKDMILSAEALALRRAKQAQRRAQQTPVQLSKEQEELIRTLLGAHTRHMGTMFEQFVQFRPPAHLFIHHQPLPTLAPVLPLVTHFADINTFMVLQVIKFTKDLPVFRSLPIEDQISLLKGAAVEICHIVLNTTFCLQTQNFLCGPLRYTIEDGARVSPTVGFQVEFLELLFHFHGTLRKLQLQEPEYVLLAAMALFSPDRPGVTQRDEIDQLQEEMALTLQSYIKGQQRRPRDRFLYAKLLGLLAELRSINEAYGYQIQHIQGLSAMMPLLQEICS
# Procedure, shortened: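 Transiently transfected HepG2, multiplex TRANS reporters (CAR-Gal4 chimera driving GAL4-UAS reporter). 24 h dosing. Readout: reporter transcript by RT-PCR + capillary electrophoresis, fluorescence intensity; positive direction vs DMSO.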
# [19] = target: Estrogen receptor (Homo sapiens) (UniProt P03372); experiment: ATG_ERa_TRANS: Attagene TRANS-FACTORIAL HepG2 Assay for human Estrogen Receptor alpha (ERa) (AID 2282970; active means hit-call score of the fitted dose curve at least 0.9, where 1 is the maximum); conditions: HepG2 Attagene TRANS ERa GAL4 reporter, mRNA
# Estrogen receptor (Homo sapiens), sequence (P03372 whole entry, looked up, the tested form may be a part): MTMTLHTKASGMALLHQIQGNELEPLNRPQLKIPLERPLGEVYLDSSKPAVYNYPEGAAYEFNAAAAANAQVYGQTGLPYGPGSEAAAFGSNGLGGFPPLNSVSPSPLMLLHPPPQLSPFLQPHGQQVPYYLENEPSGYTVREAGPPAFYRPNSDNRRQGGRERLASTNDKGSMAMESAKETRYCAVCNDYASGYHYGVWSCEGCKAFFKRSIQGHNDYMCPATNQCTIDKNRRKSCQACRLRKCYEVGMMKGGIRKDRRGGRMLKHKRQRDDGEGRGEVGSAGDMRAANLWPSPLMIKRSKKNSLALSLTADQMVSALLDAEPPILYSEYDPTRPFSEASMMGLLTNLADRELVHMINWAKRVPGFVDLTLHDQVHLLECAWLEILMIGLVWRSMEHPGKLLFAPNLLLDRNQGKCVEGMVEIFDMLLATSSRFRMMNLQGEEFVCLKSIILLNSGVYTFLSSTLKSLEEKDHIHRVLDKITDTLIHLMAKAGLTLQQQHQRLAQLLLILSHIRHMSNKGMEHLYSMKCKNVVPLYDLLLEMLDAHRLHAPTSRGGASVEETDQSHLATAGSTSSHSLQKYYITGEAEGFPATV
# Procedure, shortened: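 Signal derives from fluorescence of labelled reporter PCR fragments separated by capillary electrophoresis. HepG2 cells transiently carrying multiple GAL4-UAS reporter units were treated 24 hours, and induction above DMSO baseline was fitted as activity.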
# [20] = ATG_PPRE_CIS: Attagene CIS-FACTORIAL HepG2 Assay for human Peroxisome Proliferator-activated Response Element (PPRE) (AID 2282958); conditions: HepG2 PPRE cis-element reporter, Attagene transcription factor profiling; actives raise or lower the signal
# Procedure, shortened: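 Measured endpoint: PPRE-controlled reporter mRNA, detected by RT-PCR and capillary electrophoresis fluorescence, from transiently transfected HepG2 cells 24 h after dosing. Curves fitted in both directions using DMSO baseline.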
smiles,measurement,setting,value
CCNc1nc(NCC)nc(SC)n1,outcome,[1],inactive
same,outcome,[2],inactive
same,outcome,[3],inactive
same,outcome,[4],inactive
same,outcome,[5],inactive
same,outcome,[6],inactive
same,AC50,[7],27.9 µM (active)
same,outcome,[8],inactive
same,outcome,[9],inactive
same,outcome,[10],inactive
same,outcome,[11],inactive
same,outcome,[12],inactive
same,outcome,[13],inactive
same,outcome,[14],inactive
same,outcome,[15],inactive
same,outcome,[16],inactive
same,outcome,[17],inactive
same,outcome,[18],inactive
same,outcome,[19],inactive
CN(C)[C@@H]1C(=O)C(C(N)=O)=C(O)[C@@]2(O)C(=O)C3=C(O)c4c(O)ccc(Cl)c4[C@@](C)(O)[C@H]3C[C@@H]12,outcome,[1],inactive
same,outcome,[2],inactive
same,outcome,[3],inactive
same,outcome,[4],inactive
same,outcome,[5],inactive
same,outcome,[6],inactive
same,outcome,[7],inactive
same,outcome,[8],inactive
same,outcome,[9],inactive
same,outcome,[10],inactive
same,outcome,[11],inactive
same,outcome,[12],inactive
same,outcome,[13],inactive
same,outcome,[14],inactive
same,outcome,[15],inactive
same,outcome,[16],inactive
same,outcome,[17],inactive
Nc1ccc(Br)cc1,outcome,[1],inactive
same,outcome,[2],inactive
same,outcome,[3],inactive
same,outcome,[4],inactive
same,outcome,[5],inactive
same,outcome,[7],inactive
same,outcome,[20],inactive
same,outcome,[8],inactive
same,outcome,[9],inactive
same,outcome,[10],inactive
same,outcome,[11],inactive
same,outcome,[12],inactive
same,outcome,[13],inactive
same,outcome,[14],inactive
same,outcome,[15],inactive
same,outcome,[16],inactive
same,outcome,[19],inactive
CCOC(=O)CC(=O)CCl,outcome,[1],inactive
same,outcome,[2],inactive
same,AC50,[3],146 µM (active)
same,AC50,[4],26 µM (active)
same,outcome,[5],inactive
same,AC50,[6],27.4 µM (active)
same,outcome,[7],inactive
same,outcome,[8],inactive
same,AC50,[9],26.2 µM (active)
same,AC50,[10],23.9 µM (active)
same,AC50,[11],26.2 µM (active)
same,outcome,[12],inactive
same,outcome,[13],inactive
same,outcome,[14],inactive
same,outcome,[15],inactive
same,AC50,[16],36.1 µM (active)
same,AC50,[17],27 µM (active)
CCOc1ccc(N)cc1,outcome,[1],inactive
same,outcome,[2],inactive
same,outcome,[3],inactive
same,outcome,[4],inactive
same,outcome,[5],inactive
same,outcome,[6],inactive
same,AC50,[7],46.6 µM (active)
same,outcome,[8],inactive
same,outcome,[9],inactive
same,outcome,[10],inactive
same,outcome,[11],inactive
same,outcome,[12],inactive
same,outcome,[13],inactive
same,outcome,[14],inactive
same,outcome,[15],inactive
same,outcome,[16],inactive
same,outcome,[17],inactive
same,outcome,[19],inactive
COCCl,outcome,[1],inactive
same,outcome,[2],inactive
same,outcome,[3],inactive
same,outcome,[4],inactive
same,outcome,[5],inactive
same,outcome,[7],inactive
same,outcome,[20],inactive
same,outcome,[8],inactive
same,outcome,[9],inactive
same,outcome,[10],inactive
same,outcome,[11],inactive
same,outcome,[12],inactive
same,outcome,[13],inactive
same,outcome,[14],inactive
same,outcome,[15],inactive
same,outcome,[16],inactive
same,outcome,[17],inactive
C=CC(Cl)CCl (configuration not stated),outcome,[1],inactive
same,outcome,[2],inactive
same,outcome,[3],inactive
same,outcome,[4],inactive
same,outcome,[5],inactive
same,outcome,[6],inactive
same,AC50,[7],3.12 µM (active)
same,outcome,[8],inactive
same,outcome,[9],inactive
same,outcome,[10],inactive
same,outcome,[11],inactive
same,outcome,[12],inactive
same,outcome,[13],inactive
same,outcome,[14],inactive
same,outcome,[15],inactive
same,outcome,[16],inactive
same,outcome,[17],inactive
